From PubChem BioAssay (Tox21)
A number with no mark means an inactive call. Inconclusive results are not listed. Entries that show only a call come without a potency. Active and inactive are the calls of the source. Unless noted, calls follow the shape of the dose curve; as a rule, active = well fitted curve in the direction sought with a large enough effect in the repeat runs; inconclusive = weak or mixed curves; inactive = no such curve, though single readings can be large; an effect the other way counts as inactive or inconclusive.

Key:
[1] = qHTS assay for small molecule agonists of the p53 signaling pathway (AID 651631; calls by dose curve; also: nearly all actives have a fitted effect of over 15% in size; also: potency is read from the fitted curve at half-maximal effect)
Method in brief: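 Read-out is beta-lactamase FRET fluorescence measured 2 h after substrate addition at room temperature, in HCT-116 cells with a p53 response element-driven reporter exposed to compounds for 16 h at 37 °C.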

[2] = qHTS assay for small molecules that induce genotoxicity in human embryonic kidney cells expressing luciferase-tagged ATAD5 (AID 651632); also: nearly all actives have a fitted effect of over 15% in size
Method in brief: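 Test compounds were delivered by pin tool onto HEK293T reporter cells (2,000/well) expressing ATAD5 fused to luciferase. After 16 hr at 37C, 5% CO2, Amplite was added for 30 min at room temperature and luminescence was measured.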

[3] = qHTS assay for small molecule agonists of the p53 signaling pathway - cell viability (AID 651633; calls by dose curve;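 also: p53RE-bla HCT reporter cells with a stable beta-lactamase p53 reporter; series mostly up to about 83 µM; nearly all actives have a fitted effect of over 30% in size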)
Method in brief: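 p53RE-bla cells were treated with compound for 16 hours at 37 C. Cytotoxicity was then measured as CellTiter-Glo luminescence after 30 min at room temperature.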

[4] = qHTS assay for small molecules that induce genotoxicity in human embryonic kidney cells expressing luciferase-tagged ATAD5 - cell viability (AID 651634; calls by dose curve; also: nearly all actives have a fitted effect of over 25% in size)
Method in brief: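 Quantitative high-throughput format. HEK293T cells expressing ATAD5 fused to luciferase were plated at 2,000 cells/well and treated 15.5 hr with compound versus DMSO. Viability was determined by fluorescent live-cell protease substrate, 30 min at 37C.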

[5] = qHTS assay for small molecule disruptors of the mitochondrial membrane potential - cell viability (AID 720634; calls by dose curve;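 also: human HepG2 liver cancer cells; series mostly up to about 83 µM; nearly all actives have a fitted effect of over 20% in size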)
Method in brief: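 Same-well counter-screen: following the MMP dye addition, CellTiter-Glo was added to 1 hr compound-treated HepG2 cells and luminescence read after 30 min at room temperature.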

[6] = qHTS assay for small molecule disruptors of the mitochondrial membrane potential (AID 720635)
Method in brief: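 HepG2 cells exposed to compound 1 hr at 37C, then Mito-MPS dye 30 min. Ratio read of aggregate (540/590 nm) versus monomer (490/535 nm) fluorescence.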

[7] = qHTS assay to test for compound auto fluorescence at 590 nm (red) in HepG2 cells (AID 720674)
Method in brief: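 Seeding: 2,000 HepG2 cells/well, MEM/10% FBS, overnight 37 C. Dosing: compound vs DMSO. Incubation: 1 hr, 37 C, 5% CO2. Read: fluorescence 540 ex/590 em, Rose Bengal sodium as red reference.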

[8] = qHTS assay to test for compound auto fluorescence at 535 nm (green) in HepG2 cells (AID 720675)
[9] = qHTS assay to test for compound auto fluorescence at 460 nm (blue) in HEK293 cells (AID 720678)
Method in brief: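 HEK293, 2,000 cells/well, 10% dialyzed FBS; attach 4-5 hr 37C; pin compound or DMSO; o/n 37C/5% CO2; fluorescence 405/460 nm; triamterene-equivalent units.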

[10] = qHTS assay to test for compound auto fluorescence at 590 nm (red) in HEK293 cells (AID 720679)
Method in brief: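 Intensity at 540nm excitation and 590nm emission is reported as Rose Bengal sodium-equivalent autofluorescence. Measurements followed overnight exposure (37C, 5% CO2) of HEK293 cells, 2,000 per well, to 23 nL compound.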

[11] = qHTS assay to test for compound auto fluorescence at 535 nm (green) in HEK293 cells (AID 720680)
[12] = qHTS assay to test for compound auto fluorescence at 460 nm (blue) in HEK293 cell free culture (AID 720681)
Method in brief: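 Compounds were added to cell-free DMEM with 10% FBS and fluorescence read directly. The blue channel used 405 nm excitation and 460 nm emission, with triamterene as the reference fluorophore.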

[13] = qHTS assay to test for compound auto fluorescence at 535 nm (green) in HEK293 cell free culture (AID 720682)
Method in brief: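 Fluorescein serves as the green reference fluorophore; each compound's intrinsic emission at 535 nm (excitation 485 nm) is reported as an equivalent amount of that dye, measured in serum-containing DMEM without cells.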

[14] = qHTS assay to test for compound auto fluorescence at 590 nm (red) in HEK293 cell free culture (AID 720683)
Method in brief: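 Cell-free wells of DMEM with 10% FBS received compound, and intrinsic fluorescence was read at excitation/emission 540/590 nm. Values expressed as equivalence to Rose Bengal sodium.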

[15] = qHTS assay to test for compound auto fluorescence at 590 nm (red) in HepG2 cell free culture (AID 720684)
Method in brief: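 Rose Bengal sodium served as the reference for red signal. Test compounds were dispensed into serum-containing MEM (10% FBS) without cells, and plates were read at 540/590 nm.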

[16] = qHTS assay to test for compound auto fluorescence at 460 nm (blue) in HepG2 cell free culture (AID 720685)
Method in brief: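 Cell-free plates of MEM plus 10% FBS received 23 nL compound or DMSO vehicle; blue-channel (405/460 nm) intensity scored against triamterene as reference fluorophore.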

[17] = qHTS assay to test for compound auto fluorescence at 535 nm (green) in HepG2 cell free culture (AID 720686)
[18] = qHTS assay to test for compound auto fluorescence at 460 nm (blue) in HepG2 cells (AID 720687)
Method in brief: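 HepG2 cells in MEM with 10% FBS, attached overnight at 37 C, were exposed to compound or DMSO for 1 hr at 37 C, 5% CO2. Blue fluorescence was read at 405/460 nm, with triamterene as reference fluorophore.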

[19] = target: Glucocorticoid receptor (Homo sapiens) (UniProt P04150); test: qHTS assay to identify small molecule agonists of the glucocorticoid receptor (GR) signaling pathway (AID 720691; active = well fitted activation curve with a large enough effect in the signal ratio in the repeat runs, not every such curve was filed as active; the % refers to the signal ratio)
Sequence of Glucocorticoid receptor (Homo sapiens) (P04150 whole entry, looked up): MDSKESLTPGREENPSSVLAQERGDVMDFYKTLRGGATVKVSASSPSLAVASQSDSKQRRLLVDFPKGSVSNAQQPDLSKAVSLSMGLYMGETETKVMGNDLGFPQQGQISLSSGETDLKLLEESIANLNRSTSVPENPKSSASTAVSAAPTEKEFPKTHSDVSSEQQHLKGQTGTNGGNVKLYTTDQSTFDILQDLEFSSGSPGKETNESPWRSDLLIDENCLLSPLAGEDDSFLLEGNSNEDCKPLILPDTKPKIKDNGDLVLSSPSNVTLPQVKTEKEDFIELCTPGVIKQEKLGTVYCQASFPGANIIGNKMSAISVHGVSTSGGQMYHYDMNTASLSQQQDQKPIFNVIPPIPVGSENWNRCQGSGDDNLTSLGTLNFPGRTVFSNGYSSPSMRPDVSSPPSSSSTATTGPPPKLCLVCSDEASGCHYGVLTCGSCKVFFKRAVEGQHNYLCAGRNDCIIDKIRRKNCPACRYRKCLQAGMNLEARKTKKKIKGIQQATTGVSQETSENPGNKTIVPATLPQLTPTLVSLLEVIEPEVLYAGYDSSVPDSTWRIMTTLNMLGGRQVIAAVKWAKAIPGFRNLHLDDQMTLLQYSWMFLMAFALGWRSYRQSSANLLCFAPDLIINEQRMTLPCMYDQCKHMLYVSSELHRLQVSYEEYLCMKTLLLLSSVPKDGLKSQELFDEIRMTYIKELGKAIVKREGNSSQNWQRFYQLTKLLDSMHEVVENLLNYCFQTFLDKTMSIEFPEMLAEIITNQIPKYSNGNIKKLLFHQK
Method in brief: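 A HeLa cervical cancer line expressing GR and a glucocorticoid response element-driven beta-lactamase gene is treated with compounds for 18 h; LiveBLAzer B/G FRET substrate is then applied and fluorescence read.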

[20] = target: Glucocorticoid receptor (Homo sapiens) (UniProt P04150); test: qHTS assay to identify small molecule antagonists of the glucocorticoid receptor (GR) signaling pathway (AID 720692; active = well fitted inhibition curve with a large enough effect in the signal ratio in the repeat runs, not every such curve was filed as active; the % refers to the signal ratio)
Method in brief: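 GRE-bla HeLa line, dex-stimulated (5 nM final). Compound exposure 18 h, 37 C. Beta-lactamase FRET read after 2 h RT substrate.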

SMILES | Potency [1] | Potency [2] | Potency [3] | Potency [4] | Potency [5] | Potency [6] | outcome [7] | outcome [8] | Potency [9] | outcome [10] | outcome [11] | Potency [12] | outcome [13] | outcome [14] | outcome [15] | Potency [16] | outcome [17] | Potency [18] | Potency [19] | Potency [20]
O=C(O)/C=C/c1ccc(/C=C/C(=O)O)cc1 | inactive | inactive | inactive | inactive | inactive | inactive | inactive | inactive | inactive | inactive | inactive | inactive | inactive | inactive | inactive | inactive | inactive | inactive | inactive | inactive
Nc1cc(C(Cl)=C(Cl)Cl)c(S(N)(=O)=O)cc1S(N)(=O)=O | inactive | inactive | inactive | inactive | inactive | inactive | inactive | inactive | inactive | inactive | inactive | inactive | inactive | – | inactive | inactive | inactive | inactive | inactive | inactive
Cc1c(C)n(CCN(C)C)c2ccc(C(=O)OCCN(C)C)cc12 | 26.6 µM (active) | inactive | inactive | inactive | inactive | – | inactive | inactive | inactive | inactive | inactive | inactive | inactive | inactive | inactive | inactive | inactive | inactive | – | –
CC(C)(C)OC(=O)N1C[C@@H](F)C[C@H]1C(=O)O | inactive | inactive | inactive | inactive | inactive | inactive | inactive | – | inactive | inactive | inactive | inactive | inactive | inactive | inactive | inactive | inactive | inactive | inactive | inactive
CC(=O)OC(C)(C)C | inactive | inactive | inactive | inactive | inactive | – | inactive | inactive | inactive | inactive | inactive | inactive | inactive | inactive | inactive | inactive | inactive | inactive | – | –
COc1ccc(NC(C)=O)cc1 | inactive | inactive | inactive | inactive | inactive | inactive | inactive | – | inactive | inactive | inactive | inactive | inactive | – | inactive | inactive | inactive | inactive | inactive | inactive
CCCCCCCCCCCl | inactive | inactive | inactive | inactive | inactive | inactive | inactive | inactive | inactive | inactive | inactive | inactive | inactive | – | inactive | inactive | inactive | inactive | inactive | –
CCO[Si](C)(OCC)OCC | inactive | inactive | inactive | inactive | inactive | inactive | inactive | – | inactive | inactive | inactive | inactive | inactive | inactive | inactive | inactive | inactive | inactive | inactive | –
COCc1ccc(COC)cc1 | inactive | inactive | inactive | inactive | inactive | inactive | inactive | – | inactive | inactive | inactive | inactive | inactive | inactive | inactive | inactive | inactive | inactive | – | –
CC(=O)O[C@H](CC(=O)[O-])C[N+](C)(C)C | inactive | inactive | inactive | inactive | inactive | inactive | inactive | – | inactive | inactive | inactive | inactive | inactive | – | inactive | inactive | inactive | inactive | inactive | inactive
COC(C(=O)O)c1ccccc1 (stereo not drawn) | inactive | inactive | inactive | inactive | inactive | inactive | inactive | inactive | inactive | inactive | inactive | inactive | inactive | inactive | inactive | inactive | inactive | inactive | inactive | inactive
OCC(CO)(CO)COCC(CO)(CO)CO | inactive | inactive | inactive | inactive | inactive | – | inactive | inactive | inactive | inactive | inactive | inactive | inactive | inactive | inactive | inactive | inactive | inactive | – | –
CCCCCCCCCCCCCCCCCC(=O)OCCCCCCCCCCCCCC(C)C | inactive | inactive | inactive | inactive | inactive | inactive | inactive | inactive | inactive | inactive | inactive | inactive | inactive | inactive | inactive | inactive | inactive | inactive | inactive | inactive
